Screens (PubChem)
aSyn 5UTR act: Activators via SNCA 5'UTR binding, MLPCN. alpha-synuclein 5'UTR reporter, activators screen. 300,000 compounds, 7.1% hits. AID 1814, 2009. activity score, % (tested at 7.5 µM), hits read low; in the data active = activity score below about -60%
Numbers without * were called inactive. Only a sample is shown.

SMILES	aSyn 5UTR act
CN(C)c1ccc(NC(=S)NC(=O)/C=C/c2ccc(Cl)cc2)cc1	-219*
Cc1cccnc1NC(=S)Nc1ccc(Br)cc1Cl	-174*
O=C(NCCc1ccccc1)c1ccco1	-85*
Nc1nc(Nc2ccccc2)sc1C(=O)c1ccccc1	-121*
CCCn1cnc2cc(NCc3ccccn3)ccc21	-71*
CC[n+]1c(/C=C/N(C)c2ccccc2)n(-c2ccccc2)c2ccc(-c3nc4ccccc4s3)cc21	120
O=C(Nc1cccc(-c2nc3ccccc3s2)c1)c1cccs1	-63*
C/C(=N\NC(=O)c1cc(-c2cccnc2)nc2ccccc12)c1ccc(O)cc1O	105
O=C(Nc1ccc2c(c1)Cc1ccccc1-2)c1ccc(Br)o1	-94*
COc1ccc(S(=O)(=O)N2c3cc(Cl)ccc3Oc3nc4ccccc4nc32)cc1	100
O=C(O)C(C(=O)/C=C/c1ccco1)=C1SCCS1	-69*
O=C(Nc1cccc(Cl)c1)NC1CCCCC1	-121*
O=c1c2ccccc2sc2ccc(C#CC3(O)CCCCC3)cc12	104
CCOc1ccc(-c2nc(-c3ccccc3)no2)cc1OCC	-137*
COc1ccc(/C=C/C(=O)N(C)C2CCCCC2)cc1Br	-92*
O=C(/C=C/c1ccccc1)Nc1ccc(CN2CCOCC2)cc1	-88*
Cc1cccc(NC(=O)Nc2cccc(C)n2)n1	-95*
CSc1ccc(NC(=O)Nc2ccccc2C(N)=O)cc1	-92*
Cc1ccc(Nc2ncccc2C(N)=O)cc1[N+](=O)[O-]	-201*
Cc1cc(C(=O)CSc2nnc(N)s2)c(C)n1C1CC1	-88*
Nc1cccc(-c2nc3ccc(C(=O)c4ccccc4)cc3[nH]2)c1	-276*
CN1CCN(c2ccc(NC(=O)c3cccc(OCc4ccccc4)c3)cc2)CC1	-85*
CCOC(=O)c1c(C)[nH]c(C(=O)Nc2ccc(C)c(Cl)c2)c1C	-108*
CCN(CC)C(=O)c1cc2c(=O)n3ccccc3nc2s1	-125*
Cc1ccc(-c2nc(C(=O)NCCCN3CCOCC3)cc3c2[nH]c2ccccc23)cc1	-65*
SMILES	aSyn 5UTR act
Cc1cccn2cc(-c3ccccc3)nc12	-152*
COC(=O)Cc1c(C)c2ccc(OC3CCCCC3=O)c(C)c2oc1=O (stereo not given)	-65*
S=C(NCC1CCCO1)Nc1ccc(Cl)cc1 (stereo not given)	-72*
CC(=O)NC(=S)Nc1ccc2oc(-c3cc(F)c(F)cc3Cl)nc2c1	-111*
COc1ccccc1C(=O)/C=C/c1ccc(N2CCCCC2)c([N+](=O)[O-])c1	-216*
O=c1/c(=C/c2ccc([N+](=O)[O-])cc2)sc2n1CCCN=2	-173*
COc1ccccc1NC(=O)c1cnc(Nc2ccccc2OC)c2ccccc12	101
Cc1cccc(-c2nc(C#N)c(N3CCCCCC3)o2)c1	-68*
O=C(Nc1ccccc1)c1ccc(CSc2ccccn2)cc1	-102*
CC(=O)Nc1nnc(SCc2ccccc2F)s1	-76*
COc1ccc2cc3cc(C(=O)NC(C)C)oc3nc2c1	-142*
CCOC(=O)C1=C(c2ccccc2)O/C(=C(/C#N)C(F)(F)F)S1	-64*
Cc1ccc(-c2cn3cccnc3n2)cc1	-119*
O=C(NC(NC(=S)N1CCOCC1)C(Cl)(Cl)Cl)c1ccc(Cl)cc1 (stereo not given)	66
c1ccc2c(c1)CSc1ccccc1N2	104
NC(=O)N/N=C/c1ccc(OCc2cccc(Cl)c2)cc1	-73*
Cc1ccc(NC(=O)c2cc3ccccc3o2)cc1Cl	-270*
Cc1ccc(Cl)c(OCC(=O)Nc2ccc3c(c2)OCCO3)c1	-146*
CCOc1ccc(NC(=O)c2cccnc2C(=O)O)cc1	-109*
COCCCNc1oc(/C=C/c2ccccc2)nc1C#N	-114*
COc1ccc(C(=O)C(OC(=O)c2ccccc2)c2ccccc2)cc1 (stereo not given)	-169*
CC(O)/C=C/c1ccc2ccccc2n1 (stereo not given)	-154*
CCCCN(C)S(=O)(=O)c1ccc(C(=O)Nc2nnc(-c3cccs3)o2)cc1	81
Cc1cccc(NC(=O)CCNC(=O)c2ccc(Br)cc2)c1	-93*
FC(F)Oc1ccc(N=C2SCC3CCCCN23)cc1 (stereo not given)	-206*
SMILES	aSyn 5UTR act
COc1ccc(-c2cn3cccc(C)c3n2)cc1Br	-259*
C=C(C)CNC(=S)Nc1nc2c(cc1C(=O)OCC)CCCC2	-105*
Cc1ccc(NC(=O)c2cnccn2)nc1	-78*
COC(=O)Nc1nc(-c2ccccc2)c(C(=O)c2ccc(Cl)cc2)s1	94
NS(=O)(=O)c1ccc(N=Nc2ccc(O)c3ncccc23)cc1	64
Cc1sc(NC(=O)C2CCCCC2)c(C#N)c1-c1ccccc1	-237*
COc1ccc(-c2noc(-c3ccccc3Cl)n2)cc1OC	-180*
Fc1cccc2sc(Nc3nc4cc5c(cc4s3)OCO5)nc12	-222*
Cc1ccccc1OCC(=O)Nc1ccc(N2CCN(C)CC2)c(Cl)c1	-140*
Nc1cccn2c(-c3ccc(Cl)c(Cl)c3)cnc12	-183*
CCCCOc1ccc(C(=O)C(CN2CCOCC2)c2ccccc2)cc1 (stereo not given)	-134*
CCc1cc(C=NC2CCCCC2)c(O)s1	-174*
O=C(Cc1ccccc1)NCc1ccc2c(c1)OCO2	-99*
COC(=O)c1ccc(COc2ccc3c(c2)CCC3)o1	-130*
CC(C)(C)c1ccc(C(O)CCCN2CCC(C(O)(c3ccccc3)c3ccccc3)CC2)cc1 (stereo not given)	111
CCCCOc1ccc(-c2ncc([N+](=O)[O-])cn2)cc1	-133*
COc1ccc(/C=C/c2nc3ccccc3n2Cc2ccccc2OC)cc1	-153*
Cc1ccc(C(=O)Nc2cccc(C(=O)NCc3ccco3)c2)cc1	-72*
O=C(c1cc(COc2ccc(F)c(F)c2)on1)N1CCSCC1	-94*
COc1ccccc1NC(=O)C(C/C=C(\C)Cl)C(C)=O (stereo not given)	-73*
COc1ncccc1-c1nnn(-c2ccccc2)n1	-156*
COCOc1ccc(-c2cc(=O)c3c(O)cc(OCOC)cc3o2)cc1	-127*
CCCCCCCCn1ccc(=N)cc1	62
COc1cccc(CNC(C)C(=O)Nc2ccc3c(c2)OCCO3)c1 (stereo not given)	-89*
O=C(N/N=C/c1ccccc1[N+](=O)[O-])c1ccc2nc[nH]c2c1	-113*
SMILES	aSyn 5UTR act
COc1ccc(C2C=C(C)Nc3ncnn32)cc1 (stereo not given)	-154*
CCN1/C(=C/c2ccc3cccc(C)c3[n+]2CC)Sc2ccccc21	-134*
CSc1nsc(SCC(=O)Nc2nc3ccc(C)cc3s2)n1	-84*
CCc1ccc(NC(=O)COc2ccc(F)cc2C(=O)c2cnn(-c3ccccc3)c2)cc1	-130*
S=C(Nc1cc(Cl)cc(Cl)c1)NC1CCN(Cc2ccccc2)CC1	72
Oc1ccc(-c2nnc(-c3ccccc3)c(-c3ccccc3)n2)cc1	-201*
CCSc1nnc(NC(=O)c2ccccc2)s1	-94*
CCOC(=O)C/C(C)=N/NC(=O)c1cccs1	-131*
Nc1ccc2nc3c(c(Cl)c2c1)CCCC3	-88*
Cn1c(COc2ccccc2)nc2ccccc21	-99*
O=C(NC(=S)Nc1cccc2[nH]ncc12)c1ccccc1	-176*
O=C(CCCc1ccccc1)Nc1ccccc1[N+](=O)[O-]	-112*
CC[n+]1c(/C=C/Nc2ccccc2)sc2ccccc21	-83*
O=C(COc1ccccc1)Nc1ccccc1Cl	-165*
COc1cc(O)c(C(=O)/C=C/c2ccccc2)c(OC)c1	-163*
